High-throughput results from PubChem.
Only some compounds are listed: those with a hit (about 2.1% of all), similar ones and a draw of the others.
CHT block – inhibitors of human choline transporter CHT. High affinity choline transporter 1 (Homo sapiens), Q9GZV3. CHT-expressing cells, membrane potential dye, choline response; stronger effect = lower value. B-score at 10 µM. actives 0.86% (n = 310,000);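 active means B-score over 3 SD under the library average, and starting fluorescence ratio not unusually high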;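 further: choline stimulus applied at its EC90 after an EC20 pre-addition; B-score computed on integrated fluorescence ratio after choline addition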
CHT allo act – CHT positive allosteric modulators, primary screen, cell-based, membrane potential dye, choline EC20. High affinity choline transporter 1 (Homo sapiens), Q9GZV3. CHT-expressing cells; stronger effect = higher value; LV-AA mutant CHT in HEK293 cells. B-score at 10 µM. actives 0.49% (n = 310,000). AID 488977, 2010;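 active means initial fluorescence not abnormally high and integrated response B-score, plate-corrected, over 3 SD above library mean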
PGE2 EP2 inh – human EP2 receptor antagonists, primary screen, TR-FRET cAMP, C6 glioma cells | C6 glioma cells expressing human EP2; cells stimulated with saturating PGE2 | inhibition, % at 25 µM | actives 0.52% (n = 260,000) | AID 1422, 2008;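 active means percent inhibition above 40 after rounding to a whole number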;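 further: rat C6 glioma host cells with rolipram phosphodiesterase inhibitor present; the protocol text gives 20 µM as final concentration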
Target sequence (P43116 whole entry, looked up): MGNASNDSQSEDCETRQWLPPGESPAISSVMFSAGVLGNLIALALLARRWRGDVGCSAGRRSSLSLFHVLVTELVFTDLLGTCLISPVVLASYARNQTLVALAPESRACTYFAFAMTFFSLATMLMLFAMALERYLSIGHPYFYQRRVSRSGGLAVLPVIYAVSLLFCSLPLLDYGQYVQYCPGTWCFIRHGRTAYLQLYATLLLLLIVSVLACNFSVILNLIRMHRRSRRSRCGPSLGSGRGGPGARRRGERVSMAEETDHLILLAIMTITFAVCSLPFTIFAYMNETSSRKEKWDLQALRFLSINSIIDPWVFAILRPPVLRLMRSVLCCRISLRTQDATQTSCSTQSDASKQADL
EP2 mod – EP2 receptor modulators, cAMP readout, primary screen, cell-based, HTRF cAMP, PGE2 stimulation; induction, % at 25 µM; Prostaglandin E2 receptor EP2 subtype (Homo sapiens), P43116; actives 0.83% (n = 260,000); EP2-expressing cells, cAMP HTRF FRET, PGE2 co-stimulation; AID 940, 2007;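 active means compounds whose cAMP rise, as percent of the full-agonist control response, exceeds 60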;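 further: rat C6 glioma line stably carrying human EP2 under a CMV promoter; the protocol text gives 20 µM as final concentration; 100% = response of wells given 1 µM PGE2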
EP2 confirm – cAMP induction in EP2, EP4, beta2-AR and parental cells, confirmation, counter-screen for EP2 modulator project, cell-based, five parallel assays, C6 glioma, HEK293. cAMP HTRF induction; plus low (about EC15) PGE2 agonist. calls only at 20 µM (by protocol). actives 47% (n = 1,300). shares compounds with EP2 mod;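 active means cAMP induction above 50% in the main assay while under 30% in all four parallel counter assays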;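 further: rat C6 glioma cells stably expressing human EP2 receptor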
* = called active by the depositor; i = inactive; . = no result shown; + = active, no number; ! = not active in a repeat.

SMILES | CHT block | CHT allo act | PGE2 EP2 inh | EP2 mod | EP2 confirm
CCCCN(CC)CCCNC(=O)c1ccc(CS(=O)(=O)c2c(Cl)cccc2Cl)o1 | i | i | . | . | .
Cc1ccc(C)c2nc(SCC(=O)NCc3ccccc3)c(C#N)cc12 | . | . | 15.9 | -17.0 | .
CC(NC(=O)CN1N=C(C(C)(C)C)Cn2c(cc3ccccc32)C1=O)c1ccncc1 (configuration not stated) | . | . | 7.3 | -19.1 | .
O=C1CCC(C(=O)OCC(=O)N2N=C3/C(=C/c4ccccc4)CCCC3C2c2ccccc2)N1 (configuration not stated) | i | i | 5.8 | 77.8* | +
CCC(=O)N1c2ccc(-c3csc(NC(=O)c4ccc(F)c(F)c4)n3)cc2CC1C (configuration not stated) | . | . | 19.6 | -67.5 | .
CCOC(=O)c1sc(NC(=O)CCN2CC(C)OC(C)C2)c(C(=O)OCC)c1C (configuration not stated) | i | i | . | 50.3 | i
Cc1cc(C)c2c(c1)cc(C)c1nn(CC(=O)N3CCC(C(N)=O)CC3)c(=O)n12 | . | . | 10.9 | -18.1 | .
O=C(CCCN1C(=O)/C(=C/c2ccco2)SC1=S)Nc1ccccc1C(=O)O | i | i | 15.6 | -35.6 | .
CC1(C)Cc2c(sc3c2c(=N)n(Cc2ccco2)c(=O)n3Cc2ccc(Cl)cc2)CO1 | i | i | 12.5 | 60.9* | .
COc1ccc(OC)c(/C=C/C(=O)N2CCCc3ccccc32)c1 | i | i | 5.1 | 78.6* | +
CCC(C)N=Cc1c(Nc2ccccc2)nc2c(C)cccn2c1=O (configuration not stated) | i | i | 0.0 | 66.0* | .
N#Cc1c(N)nc2c3c(sc(=N)c2c1N)NC(=O)CC3c1c(F)cccc1Cl (configuration not stated) | i | i | 8.4 | 67.8* | +
Cc1sc(NC(=O)CN2CCOCC2)c(C(=O)c2ccccc2)c1C | i | i | 0.6 | 69.0* | i
Cc1ccc(C2(O)CCN(Cc3cnn(-c4ccccc4)c3)CC2)cc1 | . | . | 3.0 | -61.1 | .
COC(=O)c1c(NC(=O)Cc2cccs2)sc2c1CCC(C)C2 (configuration not stated) | i | i | 22.1 | 50.8 | i
O=C(NCc1ccncc1)C12CC3CC(CC(C3)C1)C2 | i | i | 1.7 | -5.1 | .
Cc1ccc(-n2ncc3c2CC(C)(C)CC3NC(=O)CCn2nc(C)cc2C)cc1 (configuration not stated) | . | . | 8.8 | -18.6 | .
O=c1[nH]c2cc3c(cc2cc1CN(CCCO)Cc1nnnn1Cc1ccccc1)OCCO3 | . | . | 16.6 | -14.6 | .
Cc1ccc2nc(SCC(=O)NCc3ccco3)c(C)cc2c1 | i | i | 7.2 | 68.6* | +
CCc1nnc(NC(=O)CSc2nnnn2-c2ccc3c(c2)OCCO3)s1 | . | . | 14.8 | -28.7 | .
CC(Oc1ccc(Cl)cc1Cl)C(=O)Nc1ncc([N+](=O)[O-])s1 (configuration not stated) | . | . | 11.5 | -75.9 | .
COCCNC(=O)CN(C(=O)CCC(=O)Nc1nccs1)c1ccc(F)c(Cl)c1 | . | . | 7.5 | -6.6 | .
COc1cccc(/C=N/c2oc(-c3ccccc3)cc2C#N)c1O | i | i | 13.9 | 78.2* | i
O=C(c1ccco1)N(CCC(c1ccccc1)c1ccco1)Cc1ccc(F)cc1 (configuration not stated) | i | i | 3.9 | 69.7* | +
COc1c2c(cc3c1C(CC(O)Cc1ccccc1)N(C)CC3)OCO2 (configuration not stated) | i | i | . | . | .
SMILES | CHT block | CHT allo act | PGE2 EP2 inh | EP2 mod | EP2 confirm
CCOP(=O)(OCC)c1nc(-c2cccc3ccccc23)oc1NCc1ccc(OC)cc1 | i | i | 8.9 | 71.1* | i
Cc1ccc(N(CC(=O)N/N=C/c2ccc(OC3CSC3)cc2)S(=O)(=O)c2ccccc2)cc1 | i | i | 15.0 | 75.8* | +
Cc1nn2c(N3CCN(C(=O)c4ccco4)CC3)cc(C(C)(C)C)nc2c1-c1ccccc1 | i | i | 9.1 | 78.2* | +
COC(=O)CC1C(C)(C)C(OC(C)=O)[C@@H]2[C@@H](OC(C)=O)[C@]34O[C@@]2(O)[C@]1(C)C3CC[C@]1(C)C4=CC(=O)O[C@H]1c1ccoc1 (some centres not stated) | . | . | 9.2 | 53.2 | i
COc1cc(C)c(NC(c2ccccc2)c2ccccc2)cc1OC | i | i | 3.5 | 66.6* | +
CCOC(=O)c1c(NC(=O)CN2CCCCC2)sc2c1CCN(C(=O)OCC)C2 | i | i | . | 70.5* | +
CCOC(=O)c1c(NC(=O)c2ccn(CC)n2)sc2c1CCCC2 | i | i | 10.8 | 60.3 | i
CCOP(=O)(OCC)c1nc(-c2cccc3ccccc23)oc1NCc1ccccc1 | i | i | 2.4 | 76.7* | +
Cc1cc(C)cc(OC2CCCCC2NS(=O)(=O)c2ccccc2)c1 (configuration not stated) | i | i | 7.9 | 65.2* | +
CCOc1ccc2[nH]c(=O)c(CN(Cc3ccccc3)C(CC)c3nnnn3C3CCCC3)cc2c1 (configuration not stated) | . | . | 20.2 | 62.0* | .
CC(=O)NCC1COc2ccccc2O1 (configuration not stated) | i | i | 53.9*! | -4.6 | .
CCOP(=O)(OCC)c1nc(-c2ccc(C)cc2)oc1NCc1ccccc1 | i | i | 9.8 | 80.7* | +
Cc1cc(C(=O)CSc2nc3ccccc3c(=O)n2C)c(C)n1Cc1ccc2c(c1)OCO2 | i | i | 7.8 | 73.6* | i
N#C/C(=N/Nc1ccc([N+](=O)[O-])cc1)C(=N)N1CCCCC1 | . | . | 3.9 | -52.2 | .
O=c1c(O)c(-c2ccccc2)oc2ccc3occc3c12 | . | . | 9.2 | 74.2* | +
Cc1nc2ccccc2nc1N1CCCCC1 | . | . | 15.8 | 4.7 | .
COc1ccccc1CCCNC(=O)Cn1c(=O)oc2ccc(C)cc21 | . | . | 6.3 | -77.1 | .
O=C(/C=C\c1ccccc1)NCC(=O)N/N=C/c1ccc(O)cc1O | i | i | . | . | .
CC(C)(C)C1CCC(OC(=O)c2ccncc2)CC1 (configuration not stated) | i | i | -1.5 | 84.3* | i
Cc1ccnc(NS(=O)(=O)c2ccc(NS(=O)(=O)c3ccc(F)cc3)cc2)n1 | . | . | 6.1 | 11.0 | .
CCOC(=O)c1c(NC(=O)Cc2cccs2)sc(C)c1C | i | i | 10.9 | 62.2* | i
CC(C)(C)NC(=O)CN1CCC(n2nc(-c3cccs3)ccc2=O)CC1 | . | . | . | -54.1 | .
Cc1cccc(C)c1N1CCN(c2ccc3nnc(C(F)(F)F)n3n2)CC1 | i | i | 4.1 | 69.6* | +
CC1CN(c2nc3c(c(=O)[nH]2)CCN(Cc2ccnc4ccccc24)C3)CC(C)O1 (configuration not stated) | . | . | . | -45.0 | .
CNC[C@H](O)c1ccc(O)c(O)c1 | i | i | 10.5 | 86.0* | i
S=C(Nc1ccccc1Cl)N(Cc1ccccc1)Cc1ccccn1 | i | i | 2.8 | 75.5* | +
Cn1cnnc1Sc1nc2ccccc2nc1NS(=O)(=O)c1ccccc1 | i | i | 9.6 | 30.4 | .
Cc1ccc2nc(SCC(=O)NCc3ccco3)c(C#N)cc2c1 | i | i | 15.5 | 12.2 | .
